# Measurements from PubChem BioAssay.
# The source made the active and inactive calls.
# How the values were obtained:
# [1] = optical density shifts of acrAB sulA E. coli – strain DRC41, OD650, 48 h, E. coli filamentation inducer project, primary screen (AID 1152); conditions: higher = more signal, called active from +8 up or from −8 down;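 also: E. coli MC1000 strain DRC41 lacking acrAB efflux pump and sulA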
# [2] = probe aLefty1 binding on compound microarray – biochemical, small-molecule microarray, 635/667 nm fluorescence, primary screen (AID 1153); conditions: higher = more signal;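 also: score merges spot fluorescence with signal-to-noise ratio from the scanned slide images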
# [3] = plasmodial surface anion channel blockers, osmotic lysis – cell-based, P. falciparum Indochina, OD700, 1 h, primary screen (AID 1154); conditions: P. falciparum Indochina infected RBC osmotic lysis, higher = more signal, called active from +8 up or from −8 down
# [4] = plasmodial surface anion channel blockers, osmotic lysis – cell-based, P. falciparum Indochina, OD700, 2 h, primary screen (AID 1155);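 also: lysis reports solute entry through the parasite surface anion channel PSAC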; conditions: P. falciparum Indochina infected erythrocytes, higher = more signal, called active from +8 up or from −8 down
# [5] = changes in parasitized red cell lysis, either direction – P. falciparum Indochina, OD700, 3 h, PSAC antagonist project, primary screen (AID 1156); conditions: P. falciparum-infected erythrocytes, osmotic lysis, higher = more signal, called active from +8 up or from −8 down
# [6] = plasmodial surface anion channel blockers, osmotic lysis – cell-based, P. falciparum Indochina, OD700, 18 h, primary screen (AID 1157); conditions: P. falciparum Indochina infected erythrocytes, osmotic lysis OD700, 18 h; higher = more signal, called active from +8 up or from −8 down
# [7] = S6 kinase pathway phospho-S6 level changes – cell-based, A549, cytoblot, luminescence, serum-stimulated, primary screen (AID 1158); conditions: 5 h, higher = more signal;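 also: serum-stimulated A549 lung adenocarcinoma cells; signal is phosphorylated S6 detected by cytoblot immunostaining with HRP secondary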
# [8] = molecular target: NADPH oxidase 2 (Homo sapiens) (UniProt P04839); assay: compounds shifting NOX2 Amplex Red fluorescence – cell-based, HEK293-NOX2, PMA-stimulated, NOX inhibitor project, primary screen (AID 1159); conditions: 45 min, higher = more signal, called active from +8 up or from −8 down; also: test concentration not given here
# [9] = molecular target: NADPH oxidase 4 (Homo sapiens) (UniProt Q9NPH5); assay: compounds shifting NOX4 Amplex Red fluorescence – cell-based, HEK293-NOX4, tetracycline-induced, NOX inhibitor project, primary screen (AID 1160); conditions: HEK293-NOX4, Amplex Red H2O2 fluorescence, 45 min; higher = more signal, called active from +8 up or from −8 down
# [10] = molecular target: NADPH oxidase 5 (Homo sapiens) (UniProt Q96PH1); assay: compounds shifting NOX5 Amplex Red fluorescence – cell-based, HEK293-NOX5, NOX inhibitor project, primary screen (AID 1161); conditions: HEK293-NOX5, ionomycin, 45 min, higher = more signal
# [11] = compound effects on lung adenocarcinoma cell viability – A549, calcein-AM fluorescence, 48 h, basal, profiling panel (AID 1162); conditions: higher = more signal; also: test concentration not given here
# [12] = compound effects on differentiated 3T3-L1 adipocyte viability – cell-based, 3T3-L1 adipocytes, calcein-AM fluorescence, 48 h, basal, profiling panel (AID 1163); conditions: 3T3-L1 adipocytes viability, higher = more signal; also: test concentration not given here
# [13] = compound effects on hepatocellular carcinoma cell viability – HepG2, calcein-AM fluorescence, 48 h, basal, profiling panel (AID 1164); conditions: higher = more signal; also: test concentration not given here
# [14] = compound effects on multiple myeloma cell viability – MM1S, calcein-AM fluorescence, 48 h, basal, profiling panel (AID 1165); conditions: higher = more signal; also: test concentration not given here
# [15] = calcein-AM signal in unstimulated myeloma cells – cell-based, calcein-AM fluorescence, 48 h, PK04 Diversity Set, profiling panel (AID 1166); conditions: RPMI8226 myeloma viability, higher = more signal;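 also: cells grown under basal conditions without added stimulus; test concentration not given here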
# [16] = JC-1 mitochondrial signal, unstimulated HepG2 cells – cell-based, JC-1 fluorescence, 24 h, 100 nL compound, profiling panel (AID 1167); conditions: HepG2 mitochondrial potential, higher = more signal; also: test concentration not given here
# [17] = JC-1 mitochondrial signal, unstimulated adipocytes – cell-based, JC-1 fluorescence, 3T3-L1 adipocytes, 24 h, 100 nL compound, profiling panel (AID 1168); conditions: JC-1 mitochondrial fluorescence, higher = more signal, called active from +8 up or from −8 down; also: test concentration not given here
# [18] = JC-1 mitochondrial signal, unstimulated myeloma cells – cell-based, JC-1 fluorescence, RPMI8226, 24 h, 100 nL compound, profiling panel (AID 1169); conditions: JC-1 mitochondrial potential fluorescence, higher = more signal; also: test concentration not given here
# [19] = JC-1 mitochondrial signal, unstimulated MM1S myeloma – cell-based, JC-1 fluorescence, 24 h, 100 nL compound, profiling panel (AID 1170); conditions: MM1S mitochondrial potential, higher = more signal; also: test concentration not given here
# [20] = resazurin metabolic signal in A549 cells – cell-based, resazurin fluorescence, 24 h, PK04 Diversity Set, profiling panel (AID 1171); conditions: A549 viability, higher = more signal, called active from +8 up or from −8 down; also: test concentration not given here
# NADPH oxidase 4 (Homo sapiens), sequence (Q9NPH5 whole entry, looked up): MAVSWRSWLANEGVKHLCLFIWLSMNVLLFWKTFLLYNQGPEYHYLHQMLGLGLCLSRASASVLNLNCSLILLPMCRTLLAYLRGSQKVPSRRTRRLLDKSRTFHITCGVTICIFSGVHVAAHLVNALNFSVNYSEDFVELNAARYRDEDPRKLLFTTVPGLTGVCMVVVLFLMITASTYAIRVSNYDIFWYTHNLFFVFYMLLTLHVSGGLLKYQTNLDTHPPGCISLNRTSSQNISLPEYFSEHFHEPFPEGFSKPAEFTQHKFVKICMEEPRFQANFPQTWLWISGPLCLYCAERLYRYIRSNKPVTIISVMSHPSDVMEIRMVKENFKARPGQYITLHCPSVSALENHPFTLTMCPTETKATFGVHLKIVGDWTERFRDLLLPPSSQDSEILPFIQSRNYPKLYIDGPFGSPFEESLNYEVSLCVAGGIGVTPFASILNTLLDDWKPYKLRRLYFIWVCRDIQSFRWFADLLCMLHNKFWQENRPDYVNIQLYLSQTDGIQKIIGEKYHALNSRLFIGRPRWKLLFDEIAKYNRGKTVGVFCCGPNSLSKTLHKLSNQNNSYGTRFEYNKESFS
# NADPH oxidase 5 (Homo sapiens), sequence (Q96PH1 whole entry, looked up): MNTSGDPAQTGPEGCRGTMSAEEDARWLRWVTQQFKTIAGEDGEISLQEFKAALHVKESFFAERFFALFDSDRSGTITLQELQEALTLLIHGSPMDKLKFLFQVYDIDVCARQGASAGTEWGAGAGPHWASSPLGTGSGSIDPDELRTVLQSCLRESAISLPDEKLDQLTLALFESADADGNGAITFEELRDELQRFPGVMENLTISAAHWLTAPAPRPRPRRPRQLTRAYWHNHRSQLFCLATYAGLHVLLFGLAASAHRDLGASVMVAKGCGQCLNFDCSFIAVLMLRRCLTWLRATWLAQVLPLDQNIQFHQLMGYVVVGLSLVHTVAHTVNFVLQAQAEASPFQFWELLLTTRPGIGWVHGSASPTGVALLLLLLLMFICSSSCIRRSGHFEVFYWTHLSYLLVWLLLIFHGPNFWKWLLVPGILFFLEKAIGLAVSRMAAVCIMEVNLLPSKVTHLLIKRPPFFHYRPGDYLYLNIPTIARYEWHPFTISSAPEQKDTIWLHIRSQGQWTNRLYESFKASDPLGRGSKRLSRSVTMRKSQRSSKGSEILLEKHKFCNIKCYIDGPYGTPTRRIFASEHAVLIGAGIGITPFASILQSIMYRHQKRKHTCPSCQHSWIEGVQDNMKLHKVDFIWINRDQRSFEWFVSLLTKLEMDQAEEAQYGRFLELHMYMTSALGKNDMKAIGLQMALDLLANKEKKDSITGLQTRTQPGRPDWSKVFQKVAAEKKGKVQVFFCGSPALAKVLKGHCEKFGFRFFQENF
# NADPH oxidase 2 (Homo sapiens), sequence (P04839 whole entry, looked up): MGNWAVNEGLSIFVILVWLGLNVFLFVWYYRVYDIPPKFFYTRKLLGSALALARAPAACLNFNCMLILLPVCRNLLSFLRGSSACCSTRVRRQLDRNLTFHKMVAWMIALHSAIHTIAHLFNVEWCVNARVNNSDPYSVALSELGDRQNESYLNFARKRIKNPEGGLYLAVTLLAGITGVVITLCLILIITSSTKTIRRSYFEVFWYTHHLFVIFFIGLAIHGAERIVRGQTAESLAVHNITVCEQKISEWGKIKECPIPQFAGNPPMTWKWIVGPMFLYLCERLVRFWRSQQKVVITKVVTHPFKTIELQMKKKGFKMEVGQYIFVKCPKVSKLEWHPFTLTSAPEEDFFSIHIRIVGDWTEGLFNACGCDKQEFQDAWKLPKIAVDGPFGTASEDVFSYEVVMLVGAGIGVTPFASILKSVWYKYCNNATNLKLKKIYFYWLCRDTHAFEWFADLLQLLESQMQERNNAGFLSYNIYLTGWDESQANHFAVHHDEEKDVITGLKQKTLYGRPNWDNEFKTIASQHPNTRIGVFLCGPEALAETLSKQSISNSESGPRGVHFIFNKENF
SMILES,z-score [1],composite z-score [2],z-score [3],z-score [4],z-score [5],z-score [6],z-score [7],z-score [8],z-score [9],z-score [10],z-score [11],z-score [12],z-score [13],z-score [14],z-score [15],z-score [16],z-score [17],z-score [18],z-score [19],z-score [20]
COCCOC(=O)N1C(=O)[C@@]2(c3cc(C#CC4(O)CCCCCC4)ccc31)[C@H](C(=O)N1CCCCCCC1)[C@H]1C(=O)O[C@H](c3ccccc3)[C@H](c3ccccc3)N1[C@@H]2c1ccc(O)cc1,1.13 (inactive),2.25,0.908 (inactive),0.128 (inactive),-0.373 (inactive),-0.763 (inactive),1.49,1.5 (inactive),0.372 (inactive),2.35,-0.475,2.45,-0.0416,-0.747,-0.733,-0.355,1.16 (inactive),-0.861,-0.219,0.627 (inactive)
[N-]=[N+]=NCc1ccccc1[C@H]1OC(c2ccc(OCCCO)cc2)=N[C@@]1(Cc1ccccc1N=[N+]=[N-])C(=O)NCc1ccccc1,-0.258 (inactive),0.195,28.3 (active),20.5 (active),1.96 (inactive),1.99 (inactive),-0.0679,-0.627 (inactive),0.522 (inactive),-0.56,-0.741,0.236,-0.946,-2.4,-3.8,0.37,-0.296 (inactive),-1.02,-1.38,0.0642 (inactive)
O=C1C[C@@](C(=O)NC2CC2)(c2ccc([N+](=O)[O-])cc2)[C@@H](c2ccc(CO)cc2I)N1CC12CC3CC(CC(C3)C1)C2,-1.11 (inactive),0.0158,22.3 (active),6.32 (inactive),1 (inactive),1.99 (inactive),-0.284,1.86 (inactive),0.129 (inactive),1.92,-2.31,-0.375,-5.04,-3.83,-4.33,-2.32,-0.869 (inactive),-1.02,-2.4,-3.35 (inactive)
CCCCO[C@H]1C[C@H]2C(Br)=C[C@@]1(CO)C(=O)[C@]21CO1,2.71 (inactive),-0.198,-0.789 (inactive),-1 (inactive),-0.269 (inactive),-2.44 (inactive),1.69,-0.446 (inactive),0.493 (inactive),0.178,0.491,0.53,-0.337,-0.997,-0.545,0.76,1.33 (inactive),-1.12,0.149,0.6 (inactive)
C[C@@H]1CC[C@H]2C(=O)N3[C@@H](CC[C@@H](C)[C@@H]3c3cccc(N4CCOCC4)c3)C(=O)N2[C@H]1c1cccc(Br)c1,0.801 (inactive),-0.0061,8.99 (active),1.51 (inactive),0.826 (inactive),0.71 (inactive),-0.246,0.693 (inactive),0.815 (inactive),0.717,1.56,1.4,0.273,-0.775,-1.3,3.04,0.37 (inactive),-0.779,0.521,1.36 (inactive)
O=C1C[C@@](C(=O)NCCN2CCOCC2)(c2ccc([N+](=O)[O-])cc2)[C@@H](c2ccc(CO)cc2)N1C1CCCCC1,1.21 (inactive),-0.154,2.02 (inactive),0.834 (inactive),3.08 (inactive),-0.137 (inactive),-0.371,0.768 (inactive),0.947 (inactive),0.24,1.16,0.936,0.339,0.324,0.633,0.899,0.295 (inactive),0.36,1.22,0.981 (inactive)
COC(=O)C(CC#Cc1ccc2c(c1)[C@]1(C(=O)N2)[C@H](C(=O)N2CCCCCCC2)[C@H]2C(=O)O[C@H](c3ccccc3)[C@H](c3ccccc3)N2[C@@H]1c1ccc(O)cc1)C(=O)OC,0.752 (inactive),0.297,0.561 (inactive),-0.312 (inactive),-0.221 (inactive),-1.18 (inactive),1.28,0.455 (inactive),0.264 (inactive),0.147,0.654,1.27,0.294,-1.25,-0.248,-0.21,-0.0509 (inactive),0.145,-1.15,-0.429 (inactive)
C=CCc1cccc([C@@H]2[C@@H](C)CC[C@H]3C(=O)N4[C@H](c5cccc(CC=C)c5)[C@@H](C)CC[C@H]4C(=O)N23)c1,0.0258 (inactive),0.142,5.32 (inactive),1.46 (inactive),2.14 (inactive),0.738 (inactive),-0.0433,-0.23 (inactive),-0.0735 (inactive),-1.48,-0.814,1.29,-0.746,-3.58,-3.9,2.17,0.639 (inactive),-0.811,-1.28,3.27 (inactive)
CN1C(=O)C2C=CC(C(O)c3ccc(N(C)C)cc3)N(Nc3ccc([N+](=O)[O-])cc3[N+](=O)[O-])C2C1=O (stereo not given),-0.692 (inactive),0.719,2.33 (inactive),1.27 (inactive),-0.169 (inactive),1.05 (inactive),-0.444,-0.742 (inactive),-1.39 (inactive),-0.0769,1.09,-0.459,-0.0167,-0.126,-0.4,-0.672,-1.06 (inactive),0.0429,-0.0883,0.0697 (inactive)
COc1cccc([C@@H]2[C@@H](C)CC[C@H]3C(=O)N(C)[C@@H](C(C)C)C(=O)N23)c1,1.1 (inactive),-0.193,-0.147 (inactive),0.651 (inactive),-0.355 (inactive),-0.0201 (inactive),0.423,0.226 (inactive),0.0929 (inactive),0.265,0.908,0.323,0.445,0.344,1.44,0.0824,0.517 (inactive),-0.338,0.64,0.65 (inactive)
COC(=O)C[C@H]1O[C@]2(C(=O)N(Cc3ccccc3)c3ccc(I)cc32)[C@@H](C)[C@@H]1[Si](C)(C)c1ccc(OC)cc1,-0.562 (inactive),-0.235,1.09 (inactive),0.544 (inactive),0.558 (inactive),0.574 (inactive),1.01,1.89 (inactive),-2.05 (inactive),0.00992,-0.344,1.02,0.638,-0.077,-1.22,2.66,-1.07 (inactive),-0.226,0.211,-0.923 (inactive)
C=C[C@H](OC)[C@@H](OC(=O)Nc1ccc(SC)cc1)c1ccc(O)c(F)c1,0.738 (inactive),0.0043,25.5 (active),8.06 (active),1.83 (inactive),-0.016 (inactive),0.461,-2.96 (inactive),-1.66 (inactive),-1.06,0.137,0.0047,-0.14,-0.913,-1.07,-2.33,3.02 (inactive),-1.09,-0.75,-0.538 (inactive)
C=CC[C@]1(C(=O)NCC(O)CO)N=C(c2ccc(OCCCO)cc2)O[C@H]1c1ccccc1 (stereo not given in full),1.46 (inactive),-0.179,6.95 (inactive),0.741 (inactive),1.55 (inactive),0.618 (inactive),0.672,1.22 (inactive),0.542 (inactive),0.195,0.495,0.991,0.417,-0.176,0.213,-0.0851,-0.386 (inactive),-0.895,0.334,0.912 (inactive)
C[C@@H]1CC[C@H]2C(=O)N3[C@@H](CC[C@@H](C)[C@@H]3c3cccc(N4CCOCC4)c3)C(=O)N2[C@H]1c1cccc(N2CCOCC2)c1,0.107 (inactive),0.191,0.43 (inactive),0.367 (inactive),0.567 (inactive),0.197 (inactive),0.348,1.07 (inactive),-1.09 (inactive),0.125,0.197,1.3,-0.894,0.467,-0.267,1.03,0.543 (inactive),-0.685,0.713,1.05 (inactive)
C=CCC(OC(C)=O)[C@@H]1[C@@H](N(Cc2cc3ccccc3o2)C(=O)Cc2ccc(F)cc2)c2cc(OCCCO)ccc2N1C(=O)c1ccc(-c2ccccc2)cc1 (stereo not given in full),1.66 (inactive),0.0091,-0.171 (inactive),0.229 (inactive),-0.454 (inactive),0.0413 (inactive),0.437,0.578 (inactive),0.684 (inactive),0.314,1.79,0.0893,1.01,0.661,0.708,2.84,0.756 (inactive),0.602,0.0416,1.18 (inactive)
CC(C)(C)OC(=O)CC[C@]1(C(=O)N2CCCCC2)N=C(c2ccc(OCCCO)cc2)O[C@H]1c1ccccc1,0.978 (inactive),-0.294,24 (active),6.24 (inactive),1.03 (inactive),-0.186 (inactive),2.2,-1.41 (inactive),1.02 (inactive),0.541,2.04,1.24,1.01,0.523,-1.04,2.2,2.09 (inactive),-0.123,0.317,-0.354 (inactive)
C=CC[C@]1(C(N)=O)N=C(c2ccc(OCCCO)cc2)O[C@H]1c1ccccc1CN=[N+]=[N-],2.19 (inactive),-0.007,23.9 (active),6.58 (inactive),-0.294 (inactive),0.837 (inactive),1.73,-2.02 (inactive),-0.202 (inactive),0.568,0.919,2.24,-0.509,-0.562,-1.37,2.69,-0.436 (inactive),-0.434,0.501,0.01 (inactive)
CO[C@H]1COC(=O)[C@H](Cc2ccccc2)NC(=O)CC=C[C@@H](C)[C@H](OC)COC(=O)CC=C[C@@H]1C,0.284 (inactive),-0.0241,-0.144 (inactive),-1.22 (inactive),-1 (inactive),-1.27 (inactive),0.501,-3.05 (inactive),0.103 (inactive),0.784,-0.0862,-0.557,0.5,0.214,1.71,0.00562,0.954 (inactive),-0.791,0.411,0.174 (inactive)
